Laboratory results from PubChem BioAssay AID1259421 (Broad Institute, 2018).
“And” between values parts separate entries of the source, which are not always exact repeats. Identical values can stand only once. Out of some 6,400 compounds screened, about 610 (9.5%) were called active. Cut-off read from the data, not from the text of the source: active = activity change below about -70%; inconclusive = no clear call, values can overlap the other calls; inactive = above that. Shown is part of a subset that was picked to be rich in actives. More than one record can exist for a structure, and the calls need not agree.

Test: Toxoplasma gondii ME49Luc growth in HeLa cells, luciferase, no IFN-y, primary screen (AID 1259421)
Conditions: T. gondii ME49Luc in HeLa, 72 h, stronger effect = lower value, concentration not given here
With COc1ccc(Cn2ccc3ccc(C(=O)NO)cc32)cc1 the activity change, negative = inhibition was 1.1% (inactive).
For C=CC(=O)NCc1ccccc1, the activity change, negative = inhibition was 10.8% (inactive).
In the case of N#Cc1ccccc1OCC(O)CNCCNC(=O)Nc1ccccc1 (stereo unspecified), the activity change, negative = inhibition is reported as 10.2% (inactive) and -13.2% (inactive).
In the case of O=C(O)c1cc(=O)c2ccccc2o1, the activity change, negative = inhibition is reported as 5.57% (inactive) and 14.8% (inactive).
For O=c1[nH]c(=O)n([C@H]2C[C@H](O)[C@@H](CO)O2)cc1F, the activity change, negative = inhibition was -81.1% (active).
For Cc1[nH]c2ccccc2c1CCNCc1ccc(/C=C/C(=O)NO)cc1, the activity change, negative = inhibition was -73.2% (active) and -76.5% (active).
With Cc1cc(C)c(CNC(=O)c2cc(-c3ccc(CN4CCOCC4)cc3)cc3c2cnn3C2CCCC2)c(=O)[nH]1 the activity change, negative = inhibition was -31% (inactive).
With C[N+](C)(C)CC(O)CC(=O)O (stereo unspecified) the activity change, negative = inhibition was -0.966% (inactive).
For O=C1CN2Cc3c(ccc(Cl)c3Cl)N=C2N1, the activity change, negative = inhibition was -78.8% (active) and -0.538% (inactive).
For COc1c(-c2ccc3cc(NS(C)(=O)=O)ccc3c2)cc(-n2ccc(=O)[nH]c2=O)cc1C(C)(C)C, the activity change, negative = inhibition was 17.6% (inactive).
In the case of COc1cc(/C=C(\C#N)C(N)=O)cc(CSc2nc3ccccc3s2)c1O, the activity change, negative = inhibition is reported as -5% (inactive).
In the case of CCc1cnc(N2CCC(c3nc(COc4ccc(-n5cnnn5)cc4)cs3)CC2)nc1, the activity change, negative = inhibition is reported as -26.5% (inactive).
For CCCCC(F)(F)C(=O)CC[C@H]1[C@H](O)CC(=O)[C@@H]1CCCCCCC(=O)O, the activity change, negative = inhibition was 34.9% (inactive) and 7.68% (inactive).
For O=C(O)CCCN1CCC(O[C@@H](c2ccc(Cl)cc2)c2ccccn2)CC1, the activity change, negative = inhibition was 24.8% (inactive).
With CCS(=O)(=O)N(C)C1c2cc(C#N)ccc2OC(C)(C)C1O (stereo unspecified) the activity change, negative = inhibition was -6.08% (inactive).
In the case of CC(=O)Oc1ccc2c(c1C(C)C)CCC1C(C)(C)CCC[C@]21C (stereo partly specified), the activity change, negative = inhibition is reported as -4.41% (inactive).
With CCCN1CCN(c2ccc(C(=O)NC3(C(=O)NCC#N)CCCCC3)cc2)CC1 the activity change, negative = inhibition was 15.1% (inactive).
In the case of C=C1C2CC[C@@]3(C)[C@H](c4ccoc4)OC(=O)C[C@]13O[C@H]1CC(=O)C(C)(C)[C@H](C(O)C(=O)OC)[C@@]21C (stereo partly specified), the activity change, negative = inhibition is reported as -2.51% (inactive).
With COCC(=O)NC/C=C/c1ccc2ncnc(Nc3ccc(Oc4ccc(C)nc4)c(C)c3)c2c1 the activity change, negative = inhibition was -85.5% (active).
In the case of Nc1ncnc2nc(-c3ccc(N4CCOCC4)nc3)cc(-c3cccc(Br)c3)c12, the activity change, negative = inhibition is reported as -21.2% (inactive) and -9.62% (inactive).
In the case of C#CC1(OCC(O)CN2CCN(c3cccc(C(F)(F)F)c3)CC2)CCCCC1 (stereo unspecified), the activity change, negative = inhibition is reported as -34.5% (inactive).
For CCOc1cc2ncc(C#N)c(Nc3ccc(F)c(Cl)c3)c2cc1NC(=O)/C=C/CN(C)C, the activity change, negative = inhibition was -84.3% (active).
In the case of Cc1noc(-c2ccc(-c3ccc(CC(=O)O)cc3)cc2)c1NC(=O)O[C@H](C)c1ccccc1, the activity change, negative = inhibition is reported as 6.32% (inactive).
In the case of Nc1c2ccccc2nc2ccccc12, the activity change, negative = inhibition is reported as -47.3% (inactive) and -70.8% (active) and 3.45% (inactive).
With C[N+]1(C)C2CC[C@H]1CC(OC(=O)C(O)c1ccccc1)C2 (stereo partly specified) the activity change, negative = inhibition was 10.1% (inactive).
For CC(C)C[C@H](NC(=O)[C@@H](Cc1c[nH]c2ccccc12)NC(=O)[C@H](Cc1ccc(O)cc1)NC(=O)[C@H](CO)NC(=O)[C@H](Cc1c[nH]c2ccccc12)NC(=O)[C@H](Cc1cnc[nH]1)NC(=O)[C@@H]1CCC(=O)N1)C(=O)N[C@@H](CCCN=C(N)N)C(=O)N1CCC[C@H]1C(=O)NCC(N)=O, the activity change, negative = inhibition was -22.2% (inactive).
With COc1cc(O)c(C(=O)c2ccccc2)cc1O the activity change, negative = inhibition was 6.03% (inactive).
For CCNC(=O)CCC(N)C(=O)O (stereo unspecified), the activity change, negative = inhibition was 15.2% (inactive).
For Cn1cc(-c2[nH]c3cc(NC(=O)[C@H](N)C4CCCCC4)cc4c3c2C=NNC4=O)cn1, the activity change, negative = inhibition was -91.8% (active) and -59.2% (inactive).
In the case of COc1ccc(-c2cnc3c(-c4cccc5ncccc45)cnn3c2)cc1, the activity change, negative = inhibition is reported as 2.75% (inactive).
With O=C(NS(=O)(=O)c1ccc(Br)s1)c1ccc(Cl)cc1Cl the activity change, negative = inhibition was 15.3% (inactive).
For C/C=C/C(=O)N(CC)c1ccccc1C, the activity change, negative = inhibition was 14.6% (inactive) and 5.26% (inactive).
With N[C@@H]1CCN(O)C1=O the activity change, negative = inhibition was 15% (inactive).
With CC(C)CN(C[C@@H](OP(=O)(O)O)[C@H](Cc1ccccc1)NC(=O)O[C@H]1CCOC1)S(=O)(=O)c1ccc(N)cc1 the activity change, negative = inhibition was -5.19% (inactive).
For O=C(O)CCC/C=C\C[C@@H]1[C@@H](/C=C/[C@@H](O)COc2cccc(Cl)c2)[C@H](O)C[C@@H]1O, the activity change, negative = inhibition was 11.1% (inactive) and 5.18% (inactive) and 11% (inactive).
In the case of CCCCCCCC/C=C/CCCCCCCC(=O)NCc1ccc(O)c(OC)c1, the activity change, negative = inhibition is reported as 6.46% (inactive).
With OC[C@H]1O[C@@H](n2cnc3c(NC4CCCC4)nc(Cl)nc32)[C@H](O)[C@@H]1O the activity change, negative = inhibition was 3.31% (inactive).
In the case of COc1ccccc1N1CCN(CC(C(=O)NC(C)(C)C)c2ccccc2)CC1 (stereo unspecified), the activity change, negative = inhibition is reported as 6.24% (inactive).
For OCC1OC(n2cnc3c(NC4CCCC4)ncnc32)C(O)C1O (stereo unspecified), the activity change, negative = inhibition was 1.64% (inactive).
With NCC(=O)N1C[C@H](NC(=O)c2ccccc2)C[C@H]1C(=O)O the activity change, negative = inhibition was 17.6% (inactive).
With O=c1c(O)c(-c2ccccc2)oc2cc(O)ccc12 the activity change, negative = inhibition was 31.5% (inactive).
In the case of CC(C)[C@H](N)C(=O)OCCOCn1cnc2c(=O)[nH]c(N)nc21, the activity change, negative = inhibition is reported as 9.53% (inactive) and 3.52% (inactive).
For CC(C)[C@H]1c2ccc(F)cc2CC[C@@]1(CCN(C)CCCc1nc2ccccc2[nH]1)OC(=O)C1CC1, the activity change, negative = inhibition was -84% (active) and -73.8% (active).
In the case of CC(C)CCCC(C)[C@H]1CCC2C3C(=O)C=C4C[C@@H](O)CC[C@]4(C)C3CC[C@@]21C (stereo partly specified), the activity change, negative = inhibition is reported as -7.52% (inactive).
In the case of Nc1cc2ncnc(Nc3cccc(Br)c3)c2cc1N, the activity change, negative = inhibition is reported as 4.16% (inactive).
In the case of C[C@@]1(c2nc3c(C(N)=O)cccc3[nH]2)CCCN1, the activity change, negative = inhibition is reported as 0.526% (inactive).
